# Screening data (PubChem)
# GLS inh = glutaminase GLS (human) inhibition; Potency, µM (titrated, usually from 45.5 µM), for inactives: at the highest dose activity change, negative = inhibition, hits mostly inhibitors; GLS enzymatic activity, qHTS titration; AID 624170; O94925; 410,000 compounds, 0.21% hits; also: % is scaled to controls: 0 for no effect and ±100 for the full control effect
# Target sequence (O94925 whole entry, looked up): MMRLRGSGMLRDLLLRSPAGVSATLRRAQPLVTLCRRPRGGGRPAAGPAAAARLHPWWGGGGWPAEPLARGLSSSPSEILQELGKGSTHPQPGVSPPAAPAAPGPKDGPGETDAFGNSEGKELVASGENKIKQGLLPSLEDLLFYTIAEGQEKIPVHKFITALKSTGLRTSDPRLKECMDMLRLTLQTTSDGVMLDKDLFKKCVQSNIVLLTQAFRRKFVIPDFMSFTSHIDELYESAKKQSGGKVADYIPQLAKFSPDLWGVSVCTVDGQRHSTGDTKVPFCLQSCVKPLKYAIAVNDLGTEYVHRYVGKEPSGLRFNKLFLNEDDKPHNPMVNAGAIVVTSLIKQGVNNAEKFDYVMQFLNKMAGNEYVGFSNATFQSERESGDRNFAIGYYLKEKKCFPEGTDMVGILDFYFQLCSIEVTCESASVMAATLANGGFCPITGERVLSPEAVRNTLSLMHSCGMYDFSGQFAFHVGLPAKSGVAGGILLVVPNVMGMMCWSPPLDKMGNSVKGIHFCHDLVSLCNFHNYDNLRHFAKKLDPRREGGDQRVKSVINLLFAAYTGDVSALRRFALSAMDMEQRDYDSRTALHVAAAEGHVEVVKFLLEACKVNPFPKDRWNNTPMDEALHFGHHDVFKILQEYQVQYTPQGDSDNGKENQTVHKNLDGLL
#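 Assay buffer: 45 mM KH2PO4 pH 8.2, 0.02% Tween-20. hKGA acts on L-glutamine (1 mM solution added); product glutamate is reported by an oxidase/peroxidase Amplex Red coupling, with fluorescence taken at baseline and 30 min.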
# GLP-1R inv ag = inverse agonists of human GLP-1 receptor; AID 624417; P43220; HEK293 GLP-1R CRE-luciferase, luminescence, 24 h; GLP-1R form is constitutively active; Potency, µM (top dose mostly 38.3 µM), for inactives: at the highest dose activity change, negative = inhibition, hits mostly inhibitors; 410,000 compounds, 1.6% hits; also: % is scaled to controls: 0 for no effect and ±100 for the full control effect; nearly all actives have a fitted effect of over 55% in size
#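 Luminescence readout: a drop in cAMP-driven luciferase signal flags inverse agonism at a constitutively active GLP-1R stably expressed in HEK293. Compound exposure lasted 24 hr at 37 deg C, 5% CO2.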
# GRP78 ERSR act = induces the endoplasmic reticulum stress response in human glioma cells; U87-MG GRP78 promoter luciferase reporter, 16 h; Potency, µM, without a hit: at the top dose activation, hits mostly activators; 420,000 compounds, 0.02% hits; AID 602332; also: series mostly up to about 76 µM; % of control where 0% means no effect; nearly all actives have a fitted effect of over 35% in size
#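 Stably transfected U87-MG human glioma cells carrying a GRP78-based luminescent sensor were seeded at 1000 cells/well, pin-dosed with compounds and incubated 16 h. Luciferase reagent was then added, and end-point luminescence was read after 10 min at room temperature.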
# ALOX12 inh = inhibitors of human 12S-lipoxygenase ALOX12; P18054; 580,000 compounds, 1.1% hits; purified 12hLO, xylenol orange hydroperoxide absorbance; Potency, µM (series often up to 108 µM), for inactives: at the top dose activity change, negative = inhibition, hits mostly inhibitors; also: % is scaled to controls: 0 for no effect and ±100 for the full control effect
#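 Purified human 12hLO (150 nM final) in 25 mM Hepes, 0.01% Triton X-100, pH 7.0 was preincubated 15 min at room temperature with compound. Then 40 uM arachidonic acid was added, 30 min. Hydroperoxide was read by Fe-XO absorbance ratio 573/405 nm.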
# GLP-1R agonist = activates the human GLP-1 receptor | Potency, µM (doses to about 45.6 µM), inactives show at the highest dose activation, actives largely listed as activators | P43220 | 380,000 compounds, 0.007% hits | HEK293 GLP-1R CRE-luciferase, luminescence, 4-6 h; cells express a hypersensitive GLP-1R form; also: % of control where 0% means no effect
# PTHR1 agonist = PTHR1 (human) receptor agonism; HEK293 GP2 PTHR1 cells, GloSensor cAMP luminescence, 1 h; Potency, µM (highest dose often 115 µM), inactives show top-dose activation, most hits filed as activators; 410,000 compounds, 0.075% hits; AID 743266; also: nearly all actives have a fitted effect of over 55% in size
#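 HEK-293-derived GP2 cells expressing PTHR1 and a GloSensor cAMP reporter, 3,000/well, plated overnight, given luciferin plus IBMX (each 0.5 mM as added) for 1 h at 37 °C, then compound for 1 h at 37 °C. Luminescence was read after 15 min at room temperature.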
# * = called active by the depositor; i = inactive; u = inconclusive; x = no result shown; ! = not confirmed by another sample; [ ] = another dose, or the depositor's remark. Hits are enriched below; roughly 2.3% of the tested compounds scored in any of these assays. Calls follow the shape of the dose curve; as a rule, active = well fitted curve in the direction sought with a large enough effect; inconclusive = small, poorly fitted or top-dose-only effect, or another doubt; inactive = no such curve, though single readings can be large; an effect the other way counts as inactive or inconclusive. Potency is read from the fitted curve at half-maximal effect.
SMILES,GLS inh,GLP-1R inv ag,GRP78 ERSR act,ALOX12 inh,GLP-1R agonist,PTHR1 agonist
COc1ccccc1-c1nc(C#N)c(NCCN(C)C)o1,x,x,x,12.5%,x,x
Cc1ccc(OCC(=O)NCc2ccc(Cn3cccn3)cc2)c(C)c1,x,x,x,-29.5%,x,x
COc1ccccc1C(NC(=O)C1CCN(CCOc2ccccc2)CC1)c1ccccn1 (configuration not stated),0.1%,u,-3.3%,-2.4%,-2.6%,i
O=S1(=O)C[C@H](N2CCN(c3ccccc3F)CC2)[C@@H](S(=O)(=O)c2ccccc2)C1,x,x,x,-35.2%,x,x
CCCCCCCCCCCC1=C(O)C(=O)C=C(O)C1=O,42.4%,-22.7%,-2.9%,3.43µM*!,-7.9%,-16.6%
Cc1ccc(S(=O)(=O)N2[C@@H](c3ccc(Cl)c(Cl)c3)C(C(=O)O)=C[C@H]2CC2CCCC2)cc1,11.3%,u,-1.3%,28.2µM*,-0.5%,-61.6%
S=C(NCc1ccc(Cl)cc1)Nc1ccc(Cl)cc1Cl,8.2%,u,-6.8%,1.3%,-18.1%,-65.5%
CCCC(=O)N(CCN(Cc1ccccc1)C(=O)CCC)Cc1ccccc1,2.2%,12.6µM*,-1.6%,64.4%,0.8%,-83.1%[57.5 µM]
Cc1ccccc1C(=O)Nc1ccccc1NC(=O)c1ccccc1Br,1.5%,u,-3.4%,14.3%,7.1%,i
CC(NC(=O)c1cc(-c2ccco2)nc2ccccc12)C(=O)NCc1ccccc1 (configuration not stated),x,x,x,39.8µM*,x,x
COC(=O)C1=C(C)N(Cc2ccc(C)cc2)C(=O)/C1=C\c1cc(OC)c(OC)c(OC)c1,-10.4%,4.47µM*,u,u,1.9%,-25.8%
O=c1c(-c2ccco2)nc2ccccc2n1/C=C(/c1ccc(C(F)(F)F)cc1)n1c(=O)[nH]c2ccccc21,x,x,x,15.8µM*,x,x
COc1cc(NC(=O)CCn2ccnc2)cc(OC)c1OC,x,x,x,9.1%,x,x
O=C(/C=C/c1ccc(O)c(O)c1)OCCc1ccccc1,u,u,u,11.2µM*!,-1.9%,-72.6%
Cc1ccc(-n2nc(-c3cccc(C)c3)c(C)c2-c2cccc(C)c2)cc1,x,x,x,5.1%,x,x
COc1ccc(C2/C=C\CN(C(=O)Nc3ccc(C(F)(F)F)cc3)CC(=O)N2Cc2ccc(F)cc2)cc1 (configuration not stated),4.9%,11.2µM*,-8.5%,x,-3.2%,-30.6%
Cc1cc(S(=O)(=O)Nc2c(NC3CCCC3)c3ccccc3oc2=O)ccc1F,x,x,x,10.1%,x,x
COc1ccc(S(=O)(=O)Nc2cc(Cl)ccc2OC)cc1,10.9%,1.41µM*,-6.8%,-1.0%,-1.5%,-6.6%
Cc1ccc(NC(=O)CSCC(=O)N(C)Cc2ccc(Cl)c(Cl)c2)cc1,3.0%,u,-3.6%,0.6%,3.2%,-14.1%
O=C(NC(=S)NCCO)c1cn(-c2ccccc2)nc1-c1ccccc1,12.3%,57.8%,-0.2%,39.8µM*,6.8%,-0.5%
Cc1[nH]c2ccccc2c1/C=N/NC(=S)NCc1ccccc1,-0.1%,u,4.2%,35.5µM*,9.5%,i
CC(=O)OC1CCC2(C)C(COc3ccc4ccc(=O)oc4c3)C(C)(O)CCC2C1(C)C (configuration not stated),-12.3%,11.2µM*,-9.8%,i,-1.4%,i
Clc1cc(Br)ccc1OCCn1ccnc1,-6.3%,0.0%,-1.2%,0.708µM*,-1.1%,-3.3%[57.5 µM]
O=C(N/N=C/c1cn(-c2ccccc2)nc1-c1cccs1)c1ccc(Cl)cc1,5.8%,6.31µM*,6.1%,-6.9%,3.8%,i
CC(C)Cn1c(-c2ccccc2)nc2ccccc2c1=O,-14.6%,2.82µM*,-6.2%,0.0%,6.7%,-2.2%
SMILES,GLS inh,GLP-1R inv ag,GRP78 ERSR act,ALOX12 inh,GLP-1R agonist,PTHR1 agonist
CCOc1cc(CNC(=O)c2ncoc2-c2ccc(OC)cc2)cc(OCC)c1OCC,x,x,x,0.4%,x,x
O=C(NNC(=O)c1ccc([N+](=O)[O-])cc1)c1ccc(Br)cc1,3.0%,-12.7%,-4.4%,-12.0%,0.5%,-8.5%
CCNC(=O)NC(=O)COC(=O)c1cc(-c2ccco2)nc2ccccc12,x,x,x,6.31µM*,x,x
O=C(NCCNCc1c[nH]c2ccccc12)c1ccc(F)cc1,x,x,x,7.94µM*,x,x
c1coc(-c2nc3ccccc3nc2-c2ccco2)c1,u,76.7%,-1.0%,50.1µM*,6.4%,-24.1%
O=c1c2ccccc2ncn1-c1ccc(Cl)cc1[N+](=O)[O-],-4.5%,u,-3.6%,0.3%,3.6%,-52.6%
CCOC(=O)c1ccc(NC(=O)CCC2CCCC2)cc1,x,x,x,17.2%,x,x
CC1CCC2(CCc3cc4c5c(c(=O)oc4cc3O2)CCCC5)CC1 (configuration not stated),x,x,x,-23.9%,x,x
CC(=O)c1ccc(NC(=O)N(C)CCc2noc(-c3ccc(C(=O)N4CCCCC4)cc3)n2)cc1,x,x,x,-13.7%,x,x
CCOc1ccc(-c2nc(CSCC(=O)N3CCC(N4CCCCC4)CC3)c(C)o2)cc1,x,x,x,-52.2%,x,x
O=C(Nc1ccc(CC(=O)N2CCOCC2)cc1)c1ccc(Cl)cc1,x,x,x,21.3%,x,x
COc1cccc(-c2nn(-c3ccc(C)cc3)cc2C(=O)N(C)CC(=O)Nc2cccc(F)c2)c1,-0.2%,7.08µM*,-3.2%,0.0%,-4.1%,i
O=C(Nc1cccc(-c2csc(Nc3cccc(C(F)(F)F)c3)n2)c1)c1ccccc1,0.4%,2.82µM*,-6.8%,-2.4%,-2.2%,-91.3%
O=C(O)c1cccc(-n2cccc2/C=C\[N+](=O)[O-])c1,103.3%,17.2%,0.9%,u,-0.4%,i
CCCOc1ccc(C(=O)Nc2cc(-c3nc4ccccc4[nH]3)ccc2C)cc1,-1.5%,7.08µM*,7.1%,u,x,-16.8%
CN1CCC(N2CCC[C@@H](O)[C@H](NC(=O)c3ccc(OCc4ccccc4)cc3)C2)CC1,x,x,x,-6.0%,x,x
O=C(Cc1cccc(C(F)(F)F)c1)NCc1cccc(Cl)c1,1.1%,10µM*,-4.5%,u,10.2%,-13.1%
O=C(Oc1cccc2cccnc12)c1ccco1,7.7%,10µM*,6.1%,493.0%,-0.7%,i
CC(C)C(NC(=O)c1ccncc1)C(=O)O (configuration not stated),x,x,x,14.2%,x,x
Cc1ccnc(NC(=O)c2oc3ccccc3c2C)c1,9.0%,11.2µM*,-10.6%,-3.3%,0.3%,-13.3%
OCCCNC(=S)NCc1ccccc1,x,x,x,4.9%,x,x
